In the supplement of paper PMC7156485:
Where a name gives a salt, the structure may show the parent alone.

Test system: TDF
Experiment: H1.0 immunofluorescence intensity relative to DMSO (% of DMSO); higher = stronger H1.0 induction, active = 120 or more
Details: concentration: 10 µM; 24 h
How it was run: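 Treatment: HCC1569 and TDF cells, 800 per well in 384-well plates with RPMI and 10% FBS, were given compounds at 10 µM for 24 h at 37 °C, in triplicate. Readout: after 3.7% formaldehyde fixation, cells were stained with a rabbit anti-H1.0 antibody, an AlexaFluor 647 secondary and DAPI. Reported values are H1.0 nuclear intensity or cell number as percent of the plate control, taken as the median of replicates, with positional smoothing for HCC1569.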
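Note: TDF is a line of transformed human dermal fibroblasts of mesenchymal origin.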

Compound	H1.0 immunofluorescence intensity
NCC(CP(=O)(O)O)c1ccc(Cl)cc1 (centres undefined) [Phaclofen]	95.8 (inactive)
Br.C=CCN1CCc2cccc3c2C1Cc1ccc(O)c(O)c1-3 (stereo not drawn) [R(-)-N-Allylnorapomorphine hydrobromide]	104 (inactive)
NC(=O)CN1CCCC1=O [Piracetam]	92 (inactive)
CC(=O)C1CCC2C3CCC4CC(O)CCC4(C)C3C(=O)CC12C (stereo not drawn) [5alpha-Pregnan-3alpha-ol-11,20-dione]	94.1 (inactive)
CN1C2CCC1CC(O)C2 (centres undefined) [Tropine]	96.1 (inactive)
C=CCN1CC(C)N(C(c2ccc(C(=O)N(CC)CC)cc2)c2cccc(OC)c2)CC1C (centres undefined)	96.5 (inactive)
N#CC(C#N)=Cc1ccc(O)c(O)c1 [Tyrphostin 23]	94.4 (inactive)
O=C1C=CC(=O)C=C1 [p-Benzoquinone]	93.1 (inactive)
CCCN(CCC)C1CCc2ccc(O)cc2C1 (racemic)	88.7 (inactive)
C[N+]1(C)C2CCC1CC(OC(=O)C(CO)c1ccccc1)C2.[Br-] (centres undefined) [Atropine methyl bromide]	91.2 (inactive)
Cl.O=c1[nH]oc2c1CCNC2 [THIP hydrochloride]	94 (inactive)
CC(N)C(O)c1ccc(O)c(O)c1 (single isomer, unassigned; (-)) [(-)-alpha-Methylnorepinephrine]	85.9 (inactive)
NC(Cn1oc(=O)[nH]c1=O)C(=O)O (single isomer, unassigned; (+)) [(+)-Quisqualic acid]	93.9 (inactive)
Cl.NCCc1c[nH]c2ccccc12 [Tryptamine hydrochloride]	95.5 (inactive)
CCC1(c2ccc(N)cc2)CCC(=O)NC1=O (racemic) [DL-Aminoglutethimide]	93.1 (inactive)
CC(C)Oc1cccnc1N(C)C1CCN(Cc2ccc(I)cc2)CC1 [RBI-257 maleate]	94.8 (inactive)
COc1ccccc1N1CCNCC1.Cl [1-(2-Methoxyphenyl)piperazine hydrochloride]	96.4 (inactive)
CC(=O)OCC1=C(C(=O)[O-])N2C(=O)C(NC(=O)CCCC(N)C(=O)[O-])C2SC1.[Zn+2] (centres undefined) [Cephalosporin C zinc salt]	97.3 (inactive)
O=C1C=C2C=CC3CC2(O1)C1CCCCN31 (centres undefined) [Securinine]	102 (inactive)
CC12C(=O)OC(=O)C1(C)C1CCC2O1 (centres undefined) [Cantharidin]	210 (active)

Compound	H1.0 immunofluorescence intensity
N#CC(C#N)=Cc1cc(O)c(O)c(O)c1 [Tyrphostin 25]	102 (inactive)
NC(=NCCCC(N)C(=O)O)N[N+](=O)[O-] [NG-Nitro-L-arginine]	89.6 (inactive)
Cc1ccc2c(c1)C1(CCN(CCc3nc(-c4ccccc4)oc3C)CC1)OC(=O)N2	107 (inactive)
CCc1c(C(=O)OC)ncc2[nH]c3cc(OC)c(OC)cc3c12 [Methyl 6,7-dimethoxy-4-ethyl-beta-carboline-3-carboxylate]	88.1 (inactive)
Br.CC1NCCc2cc(O)c(O)cc21 (centres undefined)	105 (inactive)
CC(C)(C)c1cc(C=C(C#N)C#N)cc(Br)c1O	110 (inactive)
CCN1CC2(C)CCC(OC)C34C2C(OC(C)=O)C2(OCOC25CC(OC)C2CC3(O)C5C2OC)C14 (centres undefined) [Deltaline]	98.2 (inactive)
C=C(C)C1Cc2c(ccc3c2OC2COc4cc(OC)c(OC)cc4C2C3=O)O1 (centres undefined) [Rotenone]	147 (active)
N[C@@](CF)(Cc1cnc[nH]1)C(=O)O [MK-453 hydrochloride]	100 (inactive)
CCC(C(N)=O)N1CCCC1=O (centres undefined) [Levetiracetam]	95.2 (inactive)
CCCN(CCC)C1CCc2c(F)ccc(O)c2C1.Cl (stereo not drawn) [S(-)-UH-301 hydrochloride]	98.7 (inactive)
Cn1ncnc1COc1nn2c(-c3c(F)cccc3F)nnc2cc1C1CCC1	93.6 (inactive)
C=C1C(C)C2C(Cc3ccccc3)NC(=O)C23OC(=O)C=CC(O)CCCC(C)CC=CC3C1O (centres undefined) [Cytochalasin B]	125 (active)
CC(=O)OC1CC2CCC3C(CCC4(C)C3CC([N+]3(C)CCCCC3)C4OC(C)=O)C2(C)CC1[N+]1(C)CCCCC1.[Br-].[Br-] (centres undefined) [Pancuronium.2Br]	93.9 (inactive)
C=CCN1CCC23CCCCC2C1Cc1ccc(O)cc13.O=C(O)C(O)C(O)C(=O)O (centres undefined) [Levallorphan tartrate]	90.1 (inactive)
Fc1cc(F)c2c(c1)C1C=CCC1C(c1cccnc1)N2 (centres undefined)	126 (active)
CCC1(O)C(=O)OCc2c1cc1n(c2=O)Cc2cc3ccccc3nc2-1 [(S)-(+)-Camptothecin]	126 (active)
Cl.Cl.NNCc1cccc(O)c1 [3-Hydroxybenzylhydrazine dihydrochloride]	117 (inactive)
C=C1C2CC3(C1O)C1CC4C5(C)CCC(O)C4(C1N(CC)C5)C3CC2=O (centres undefined) [Songorine]	90 (inactive)
